Most compounds without a hit are left out; they make up all but 1.8% or so of the library.
DUSP3 inh: DUSP3 (human) phosphatase inhibition | P51452 | recombinant VHR phosphatase, pNPP absorbance | inhibition, % at 13.3 µM | hit rate 0.52% among 290,000; in the data active = inhibition above about 50%
Sa ugtP lethal: growth inhibition of S. aureus ugtP deletion strain. hit rate 0.54% among 330,000. S. aureus RN4220 ugtP deletion, OD600 growth, 16 h. growth inhibition, % (test concentration not listed). AID 1259309; in the data active = growth inhibition above about 68%;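 note: plate controls were untreated wells for no effect and antibiotic for full effect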
Sa RN4220 lethal: kills Staphylococcus aureus RN4220 | S. aureus RN4220 growth, OD600, 16 h | inhibition, % (concentration not given with the values) | hit rate 0.33% among 330,000; in the data active = inhibition above about 85%;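 note: plate controls were untreated cells for no effect and reference antibiotic for full effect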
PfHsp40 rescue: compounds rescuing yeast from Plasmodium falciparum HSP40 toxicity. hit rate 0.68% among 340,000. S. cerevisiae expressing PfHsp40, growth rescue, ATP luminescence. growth rescue, % at 12.5 µM; in the data active = growth rescue above about 28%, passing the limit was not always enough;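 note: yeast W303a lacking pdr1 and pdr3 grown in galactose medium; growth measured after three days at 30 °C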
PrPC TRFRET: inhibitors of human cell surface prion protein PrPC; P04156; TR-FRET read-out; inhibition, % at 13.8 µM; hit rate 0.43% among 370,000; in the data active = inhibition above about 24%; note: 0% = median of the test wells and 100% = reference compound wells
PrPC TRFRET cf: confirmation of inhibitors of cell surface human prion protein | shares compounds with PrPC TRFRET | cell surface PrPC level, TR-FRET | inhibition, % at 13.8 µM | hit rate 65% among 1,500; in the data active = inhibition above about 25%
LD9 cytotox: counter-screen for PrPc inhibitors: cytotoxicity in LD9 cells; shares compounds with PrPC TRFRET; luminescence viability; inhibition, % at 13.8 µM; hit rate 29% among 1,500; in the data active = inhibition above about 9.5%
Active calls of the source: *; . = not tested or not shown.

SMILES	DUSP3 inh	Sa ugtP lethal	Sa RN4220 lethal	PfHsp40 rescue	PrPC TRFRET	PrPC TRFRET cf	LD9 cytotox
S=C(NCCc1ccccc1)NN=Cc1c(Cl)cccc1Cl	.	14.5	-0.3	.	.	.	.
CC(C)C1Cc2ccccc2-c2[nH]c(=S)[nH]c(=O)c21 (stereo not given)	.	-2.0	1.0	.	75.1*	94.1*	-5.1
Oc1ccccc1-c1cc(-c2ccccc2)no1	-4.5	-13.4	-4.1	0.0	-1.3	.	.
CC(C)c1cc(C(=O)N2CCCC(C(=O)c3ccc4ccccc4c3)C2)on1 (stereo not given)	-3.9	1.9	-3.4	4.6	12.8	.	.
Cn1c(SCC(=O)NN=C/C=C/c2ccccc2[N+](=O)[O-])nc2ccccc21	.	10.1	9.5	.	.	.	.
CN(C(=O)CSc1cc(C(=O)c2nccn2C)c2ccccc2n1)c1ccccc1	16.6	13.1	4.0	1.8	88.5*	73.9*	8.0
CC(C)c1nc(SCC(=O)Nc2nccs2)c2ccccc2n1	15.3	-3.5	3.1	0.0	50.5*	89.6*	-3.7
Cc1c(C(=O)Nc2ccncc2)sc2nc(-c3ccc(F)cc3)cn12	12.7	-4.5	-7.0	2.0	55.8*	52.8*	12.1*
Cc1ccc(S(=O)(=O)NCc2ccc3c(c2)cc(C)n3C)cc1	2.4	1.4	3.2	-0.5	37.4*	5.7	-3.8
Cc1ccc(-c2c(CC(=O)O)c(C)nc3sc4c(c23)CCCC4)cc1	.	-5.7	9.4	5.2	36.4*	44.0*	-4.1
CN1c2ccccc2C(O)=C(C(=O)Nc2ccccc2)S1(=O)=O	18.6	.	.	-0.1	0.2	.	.
NN=C1CCCc2c1[nH]c1ccc([N+](=O)[O-])cc21	.	-7.3	-3.8	.	.	.	.
O=C(O)c1ccccc1Sc1ncnc2sc3c(c12)CCC3	-2.0	7.8	2.8	-0.2	45.1*	63.3*	-9.3
COc1cccc(OC)c1C(=O)N1CCN(S(=O)(=O)c2ccccc2)CC1	-12.1	5.0	3.3	1.6	-5.4	.	.
Cc1[nH]n(-c2ccccc2)c(=O)c1C=NNC(=O)c1cccc([N+](=O)[O-])c1	.	32.6	-12.3	.	.	.	.
COc1ccc(Cl)cc1NS(=O)(=O)c1ccc2c(c1)NC(=O)CCS2	10.4	1.5	12.3	1.5	2.1	.	.
Cc1ccc(O)c(C(=O)c2cnc3c(c2)COc2ccccc2-3)c1	8.8	16.2	5.9	12.4	-15.0	.	.
Cc1ccc(NC(=S)Nc2cccc3cnccc23)cc1	6.3	6.2	3.1	-2.1	3.0	.	.
COc1nc(-c2ccccc2)c2cc(Br)ccc2n1	.	9.3	2.2	1.2	35.8*	71.0*	3.8
COc1ccc(CN(CC(=O)NCc2ccc(F)cc2)C(=O)CCC(=O)Nc2cc(C)ccn2)cc1	24.8	2.6	2.1	0.8	-8.0	.	.
O=C(NC(Nc1nc2ccc([N+](=O)[O-])cc2s1)(C(F)(F)F)C(F)(F)F)c1cccnc1	11.9	29.3	40.9	-1.1	42.1*	52.2*	59.3*
OC(CN1C2=NCCN2c2ccccc21)c1ccc2c(c1)OCO2 (stereo not given)	16.1	-1.7	6.8	-1.4	52.9*	2.3	5.3
CC(=O)c1ccc(N2CCN(C(=O)c3ccc(-c4ccccc4)cc3)CC2)cc1	21.1	3.9	8.3	0.3	4.1	.	.
Cc1ccc(S(=O)(=O)NCc2ccncc2)cc1	23.4	5.2	2.3	-1.0	10.3	.	.
CCOC(=O)COc1cc(Br)c(/C=N/Nc2ccccc2)cc1OC	30.7	.	.	-1.1	61.1*	64.2*	-8.3
SMILES	DUSP3 inh	Sa ugtP lethal	Sa RN4220 lethal	PfHsp40 rescue	PrPC TRFRET	PrPC TRFRET cf	LD9 cytotox
CCOC(=O)NC(=O)CSc1ccc2ccccc2n1	48.4	1.3	0.4	0.1	49.1*	48.8*	-8.7
CSc1sc(-c2ccnc(SCC(=O)C(C)(C)C)n2)c2c1C(=O)CC(C)(C)C2	4.4	15.1	9.6	-1.3	32.2*	47.8*	-0.6
Cc1ccc(NC(=O)NNS(=O)(=O)c2ccc(Br)cc2)cc1	8.8	0.3	10.0	-0.7	-2.0	.	.
O=C1NC(=Nc2ccccc2)SC1=Cc1cccn1-c1ccccc1	.	-21.4	-7.9	.	.	.	.
CC(C)(C)c1csc(NC(=O)CCc2ccccc2)n1	3.5	2.4	-3.5	2.3	26.3*	19.5	-8.1
COc1ccccc1N(CC(=O)N1CCCC1)S(=O)(=O)c1ccc(C)cc1	2.2	.	.	-1.0	-3.1	.	.
O=C(Nc1cccc([N+](=O)[O-])c1)C1CC(=O)N(Cc2ccccc2)C1 (stereo not given)	8.4	1.3	5.1	-1.8	-22.4	.	.
